Data as given in PubChem BioAssay AID1053 (University of Pittsburgh Molecular Library Screening Center, 2008).
Unmarked numbers belong to inactive results. No rule for the calls is given here.

target: Serine/threonine-protein kinase PLK1 (Homo sapiens) (UniProt P53350); assay: Plk1 polo box domain binding inhibitors, SAR follow-up, biochemical, fluorescence polarization, purchased analogs (AID 1053); conditions: Plk1 PBD fluorescence polarization peptide binding; at 20 µM; stronger effect = higher value
Sequence (P53350 whole entry, looked up, the tested form may be a part): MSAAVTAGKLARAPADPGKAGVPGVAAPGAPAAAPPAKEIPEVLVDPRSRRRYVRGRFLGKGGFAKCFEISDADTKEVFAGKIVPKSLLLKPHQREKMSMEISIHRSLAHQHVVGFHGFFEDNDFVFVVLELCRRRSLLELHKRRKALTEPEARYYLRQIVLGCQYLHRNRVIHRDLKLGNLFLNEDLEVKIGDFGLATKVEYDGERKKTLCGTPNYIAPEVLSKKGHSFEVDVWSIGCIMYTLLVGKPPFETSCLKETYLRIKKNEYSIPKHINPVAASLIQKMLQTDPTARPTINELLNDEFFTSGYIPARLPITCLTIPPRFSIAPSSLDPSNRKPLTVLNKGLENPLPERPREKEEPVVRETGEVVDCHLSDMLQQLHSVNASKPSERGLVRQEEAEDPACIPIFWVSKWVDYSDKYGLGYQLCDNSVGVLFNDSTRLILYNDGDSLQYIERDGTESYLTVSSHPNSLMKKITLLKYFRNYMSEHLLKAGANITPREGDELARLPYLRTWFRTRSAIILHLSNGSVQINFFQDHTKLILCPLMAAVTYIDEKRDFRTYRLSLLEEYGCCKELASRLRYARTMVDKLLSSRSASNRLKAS

| Structure (SMILES) | inhibition |
| --- | --- |
| CC(=O)N(/N=C1\Sc2ccccc2C1=O)c1ccccc1 | 24.7% |
| O=c1cc[nH]c2cc(N3CCOCC3)c(F)cc12 | -49% |
| CCOC(=O)c1ccc(N=Cc2c(O)n(Cc3ccccc3)c(=O)[nH]c2=O)cc1 | -22.9% |
| CCOC(=O)c1ccc(NC(=O)c2ccc(NC(=O)CC)cc2)cc1 | -9.03% |
| CCN(CC)CCOC(=O)c1ccc(N=Cc2c(O)n(Cc3ccccc3)c(=O)[nH]c2=O)cc1 | -220% |
| CCOC(=O)c1ccc(NC(=O)C2Cc3ccccc3C(=O)O2)cc1 (stereo unspecified) | -59.4% |
